NS1 function inh – qHTS Assay for Inhibitors of Influenza NS1 Protein Function; hit rate 0.4% among 270,000; Potency, µM (highest dose often 46.1 µM), without a hit: at the top dose activity, positive = more growth; calls by dose curve; also: potency is read from the fitted curve at half-maximal effect; actives are rising curves; nearly all actives have a fitted effect of over 50% in size
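A cell-based growth assay was used: compounds that relieve NS1-induced slow growth of budding yeast raise OD600. Assay medium was yeast nitrogen base with ammonium sulphate and -URA supplement, pH 6.0, with 2% galactose.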
Pf growth 48h – Primary qHTS for delayed death inhibitors of the malarial parasite plastid, 48 hour incubation | P. falciparum luciferase growth in erythrocytes, 48 h | hit rate 5.9% among 310,000 | Potency, µM (titrated, usually from 28.7 µM), for inactives: top-dose activity change, negative = inhibition, actives largely listed as inhibitors | AID 504832, 2011; also: potency is read from the fitted curve at half-maximal effect; % is scaled to controls: 0 for no effect and ±100 for the full control effect
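Luminescence readout; reporter = integrated firefly luciferase in P. falciparum. RBC culture at 2% hematocrit, 0.1% parasitemia final, 37 C/5% CO2; decreased signal taken as growth inhibition.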
Giardia FBPA inh – qHTS Assay for Inhibitors of Fructose-1,6-bisphosphate Aldolase from Giardia Lamblia; hit rate 0.71% among 290,000; A8B2U2; AID 2451, 2010; purified Giardia FBPA; Potency, µM (highest dose often 59.6 µM), inactives show top-dose activity, negative = inhibition, actives largely listed as inhibitors; also: potency is read from the fitted curve at half-maximal effect; % is scaled to controls: 0 for no effect and ±100 for the full control effect; nearly all actives have a fitted effect of over 55% in size
Target sequence (A8B2U2 whole entry, looked up): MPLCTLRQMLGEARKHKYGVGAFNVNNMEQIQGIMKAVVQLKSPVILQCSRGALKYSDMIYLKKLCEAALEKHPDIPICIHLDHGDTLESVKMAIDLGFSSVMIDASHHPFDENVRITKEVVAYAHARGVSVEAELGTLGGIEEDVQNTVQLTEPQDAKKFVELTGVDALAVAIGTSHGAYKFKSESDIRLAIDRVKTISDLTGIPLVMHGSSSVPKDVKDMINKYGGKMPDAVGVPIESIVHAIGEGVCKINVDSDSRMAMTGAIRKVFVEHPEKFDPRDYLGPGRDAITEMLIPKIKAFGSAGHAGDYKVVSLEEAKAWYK
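Giardia FBPA (40 nM reagent) was preincubated 10 min at RT with compound (up to 57.5 uM final), then substrate plus GAPDH/TPI/NAD/arsenate coupling system with diaphorase/resazurin was added; resorufin fluorescence (525/598 nm) was read after 20 min.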
Shiga toxin inh – A qHTS for Small Molecule Inhibitors of Shiga Toxin; Vero cells, Shiga toxin protein synthesis inhibition reporter; inhibition, % at 38.7 µM; hit rate 9.2% among 290,000; AID 2315, 2010; in the data active = inhibition mostly above about 28%, no sharp cut-off; inactive = mostly below about 43%; also: 0% is about no effect
CHX counter – Cycloheximide Counterscreen for Small Molecule Inhibitors of Shiga Toxin; cell reporter, cycloheximide protein synthesis inhibition counterscreen; max response, %; hit rate 12% among 300,000; AID 2314, 2010; in the data active = max response mostly above about 13%, no sharp cut-off; inactive = mostly below about 14%; also: read at 38.3 µM for the half of the compounds with a filed dose; 0% is about no effect
Pf growth 96h – Primary qHTS for delayed death inhibitors of the malarial parasite plastid, 96 hour incubation; P. falciparum luciferase reporter growth, 96 h; Potency, µM (top dose mostly 28.7 µM), for inactives: at the top dose activity change, negative = inhibition, most hits filed as inhibitors; hit rate 6.9% among 320,000; AID 504834, 2011; also: potency is read from the fitted curve at half-maximal effect; % is scaled to controls: 0 for no effect and ±100 for the full control effect
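Two parasite generations (96 h, 37 C, 5% CO2) of compound exposure in infected erythrocytes (0.05% parasitemia, 2% hematocrit). Luciferase-reporter P. falciparum; decreased luminescence indicates inhibited growth, aimed at apicoplast-acting delayed death.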
Active calls of the source: *; i = inactive; ? = inconclusive; / = no result given; [ ] = remark or other dose. Only some compounds are listed: those with a hit (about 21% of all), similar ones and a draw of the others. Unless noted, calls follow the shape of the dose curve; as a rule, active = well fitted curve in the direction sought with a large enough effect; inconclusive = small, poorly fitted or top-dose-only effect, or another doubt; inactive = no such curve, though single readings can be large; an effect the other way counts as inactive or inconclusive.

SMILES	NS1 function inh	Pf growth 48h	Giardia FBPA inh	Shiga toxin inh	CHX counter	Pf growth 96h
CC(C)(C)c1ccc(C(=O)CS(=O)(=O)c2ccccc2)cc1	-27.7%	349.4%	2.5%	87.9*	38.0*	216.6%
CCN(CC)S(=O)(=O)c1ccc2c(c1)nc(SCC(=O)N1CCOCC1)n2-c1ccccc1OC	16.7%	?	/	-13.1	10.8	11.7µM*
COc1cc(-c2ncc3ccccn23)cc(OC)c1OC	-1.6%	/	?	-9.8	-1.4	?
CCOC(=O)c1c(N2C(=O)C3C4C=CC(C4)C3C2=O)sc2c1CCC(C)C2 (centres undefined)	-7.1%	1.0%	2.1%	-7.7	-2.6	13.1µM*
COc1ccc(Cl)cc1-c1ccc(C(=O)O)o1	/	/	18.3%[89.2 µM]	i	3.9	/
O=C(O)c1ccc(S(=O)(=O)N[C@H](Cc2ccc(C(F)(F)F)cc2)C(=O)O)cc1	/	20.5%	2.8%	2.5	-3.4	-5.1%
CCOCCCNC(=O)CN1CCN(S(=O)(=O)c2ccc3c(c2)CCC3)CC1	/	24.2%	/	/	/	?
CCn1c(N2CCN(Cc3ccc([N+](=O)[O-])cc3)CC2)nc2ccccc21	-48.1%	?	?	1.7	-3.0	13.1µM*
Cc1ccc(CN2CCN(Cc3ccc(-n4cccn4)cc3C)CC2CCO)cc1 (centres undefined)	5.2%	10.4µM*	-2.1%	9.3	-2.4	24.5%
COc1ccc(CC(=O)N[C@@H](C)C(=O)N2CCC3(CC2)NCCc2[nH]cnc23)cc1	-4.6%	13.0%	/	-2.3	14.0	15.2%
O=C(Nc1cccc(-c2cnc3ccccc3n2)c1)c1ccco1	-115.1%	?	0.6%	100.2*	55.3*	37.7%
CCN1CCCC1CNC(=O)C(=O)NC(C)c1ccccc1 (centres undefined)	0.7%	14.4%	-5.4%	46.6	-3.4	11.7µM*
CCc1ccc(OCC(=O)NC(NC(=S)Nc2ccc(Cl)cc2)C(Cl)(Cl)Cl)cc1 (centres undefined)	16.2%	?	-0.4%	-12.4	-2.6	13.1µM*
C=CCNC(=O)C1CCN(c2c([N+](=O)[O-])cc(C(F)(F)F)cc2[N+](=O)[O-])CC1	-3.5%	5.22µM*	0.4%	-15.9	-1.4	9.28µM*
CSc1ccccc1NC(=O)c1ccc(C)o1	?	36.3%	1.7%	50.6*	19.8*	?
Cc1cccc(C(=O)N2CCc3cc(-c4csc(NC(=O)CN5CCCC5)n4)ccc32)c1	3.4%	?	1.3%	8.9	9.3	?
CCN(CC)S(=O)(=O)c1ccc(N2CCN(C)CC2)c(NC(=O)c2cc(=O)c3ccccc3o2)c1	8.6%	0.0%	2.4%	-12.9	0.6	-16.9%
CC(C)(C)c1cc(/C=N/NC(=O)C[n+]2ccccc2)cc(C(C)(C)C)c1O	-1.2%	?	-6.5%	-9.5	-4.4	3.7%
CCOC(=O)NC(C(Cl)(Cl)Cl)S(=O)(=O)c1ccccc1 (centres undefined)	1.0%	-21.8%	-6.9%	49.8*	17.7*	-3.2%
O=C(O)[C@@H](O)[C@@H](O)[C@H](O)C(=O)CO	-1.7%	-0.6%	/	/	/	11.7%
O=C(CCCOc1ccc(Cl)cc1Cl)N1CCN(c2ccccn2)CC1	-90.3%	?	-6.5%	27.1	-1.6	/
Cc1cc(N2CCN(C(=O)c3cccs3)CC2)c(F)cc1[N+](=O)[O-]	-9.7%	-32.9%	7.3%	8.6	-1.2	18.1%
CC(C)C(=O)OC1CCS(=O)(=O)c2sccc21 (centres undefined)	1.6%	-10.1%	-22.8%	-4.8	-3.1	8.2%
O=C(Nc1ccccc1C(=O)Nc1ccc(Br)cn1)c1cccc([N+](=O)[O-])c1	12.1%	37.9%	1.0%	10.9	-1.8	0.0%
CCCCN(C)C(=O)CSc1nc(NCc2ccc(OC)cc2)c2ccccc2n1	5.9%	10.4µM*	11.7%	-20.0	-5.4	2.33µM*
SMILES	NS1 function inh	Pf growth 48h	Giardia FBPA inh	Shiga toxin inh	CHX counter	Pf growth 96h
CCOC(=O)CS(=O)(=O)c1ccc(O)cc1	/	-6.4%[5.75 µM]	6.5%	-6.7	-2.7	?
Clc1ccc(COc2ccccc2-c2ccnc3ncnn23)cc1	/	345.9%	-14.5%	77.3*	38.7*	42.0%
C=CCN(CC=C)C(=O)c1ccc(OC2CCN(C(C)=O)CC2)c(OC)c1	9.4%	?	4.1%	7.9	9.0	2.94µM*
COC(=O)N1C(=O)[C@@](c2ccc(OC)cc2)(C(C)C)N1C(=O)OC	-39.5%	-8.6%	2.5%	19.1*	15.5*	1.6%
O=C(OCC(=O)N1CCc2ccccc21)c1ccccc1F	-23.1%	120.9%	4.4%	112.6*	45.3*	-8.9%
Cc1ccccc1Cn1nc(C)c(NC(=O)c2noc3c2CCc2ccccc2-3)c1C	-100.5%	?	-5.2%	-11.7	-1.1	1.17µM*
Cc1cccc(N2C(=O)C3C4CC(=O)C(c5ccccc54)C3C2=O)c1C (centres undefined)	-0.3%	17.0%	7.4%	-18.0	-1.3	38.1%
CCOc1ccccc1Nc1ncnc2ccccc12	-12.9%	6.6%	-8.0%	12.2	-3.0	-19.5%
CCc1ccc(OCC(=O)NC(C)C)cc1	-0.1%	32.9%	2.1%	110.7*	27.1*	26.5%
Cc1ccc(-n2c(SCC(=O)N3CCCCC3)nc(O)c(Cc3ccccc3)c2=O)cc1	9.2%	7.5%	/	21.9	15.9	0.5%
O=C(NC1CCN(Cc2ccccc2)CC1)c1cn(-c2ccccc2)nc1-c1cccnc1	/	3.7µM*	/	/	/	2.33µM*
Cc1coc2cc3oc(=O)c(CCC(=O)N4CCC(C(=O)O)(c5ccccc5)CC4)c(C)c3cc12	8.1%	?	5.1%	-2.9	-3.9	?
Cc1ccc(C(=O)NC(=S)Nc2ccc(NC(=O)c3cccc(Cl)c3)cc2)cc1	-1.7%	?	0.0%	-10.1	-0.4	?
O=C(Nc1ccc(F)cc1)c1cc(S(=O)(=O)N2CCCCC2)cs1	-1.9%	-13.4%	1.4%	-7.4	-2.1	?
Cc1cc(OCc2cc(C(=O)N(C)Cc3ccccn3)no2)cc(C)c1Cl	-30.3%	5.6%	/	106.0*	92.1*	33.6%
O=C(/C=C\c1ccc2c(c1)OCO2)c1ccc(F)cc1	/	/	-1.1%[12.9 µM]	/	/	/
N#C/C(=C\c1cccc(Oc2ccc(C(F)(F)F)cc2[N+](=O)[O-])c1)c1nc2ccccc2[nH]1	-23.3%	?	-5.0%	5.7	19.4	31.7%
Cc1csc(NC(=O)c2ccc(Cl)cc2[N+](=O)[O-])n1	/	i	-5.4%	127.9*	46.1*	-29.7%
COc1cccc(NC(=O)Cc2ccccc2)c1	-5.5%	8.2%	1.2%	16.0	-3.3	?
Cc1cccc(N2C(=O)C3CCCN3C2=S)c1C (centres undefined)	/	13.1µM*	/	/	/	?
CCOc1ccc(C(=O)N2CCCC(c3nc(-c4cccs4)no3)C2)cc1 (centres undefined)	-33.6%	30.6%	-4.7%	33.2*	27.7*	14.9%
COCCn1c(SCCCC(=O)c2ccc(Br)cc2)nnc1-c1ccncc1	-5.2%	/	6.4%	-18.6	-5.3	13.1µM*
COc1cc2c(C)nc3c(c(C)nn3-c3ccccc3)c2cc1OC	2.8%	7.4%	-1.1%	-12.9	15.1	22.9%
CCCCCCC[n+]1ccc(-c2cc[n+](CCCCCCC)cc2)cc1	-8.7%	0.415µM*	-8.6%	-1.8	-1.5	0.329µM*
COCC1CCN(C(=O)c2cc(COc3ccc4ncccc4c3)on2)CC1	1.7%	26.9%	-0.7%	-10.8	0.6	?

Bioassay records from PubChem.
